In the assay the test system is RARb homodimer (NR concentration 270 nM). As to the kind of experiment: PBM binding z-score (relative to random genomic background probes); higher = stronger binding; sequences stand for … in GC…GCGATTGACAGCGTAGAATGAAGG
Put shortly: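 Ligand-free nuclear receptor dimers were bound for 1 h to custom Agilent 4×180K protein-binding microarrays. Detection used antibodies against each partner (one per run). Binding z-scores rest on regression-normalized fluorescence, with random background probes as the reference.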
On to TCTAGCAGGCCAGAGGGCCACTCAAGAGGTACGG, for which the PBM binding z-score was -0.0244.
With CAAACTAGGTCAAAGGTCCAAGTCGAGCCAACCA the figure was 3.54; with CCTTACGGGTCACTCCCGGTTATAGCATCGGAGT, 2.94; with CGAACTAGGTCAAGGACAGTGACTCTCCGCACGC, 3.26.
The same measure for GCCAGCAGGCCATTTGGGTCACTCAATGACGGGC: 1.78.
With TCTTATAGGTAAAGGTGAAAGTCGAACGATATGA the figure was 1.59; with TCTGCTAGGTCAGTTGTTCAGCTAACGAGCTGCC, 2.19.
Take CATACAGTGTCAGCTAGGCCAGAGTAGGGACGGC: the PBM binding z-score stood at 0.245.
The sequence CGCACGAGGGCATGAGTTGATAGCAAATGCCGAT returned a PBM binding z-score of 1.2.
With TAGCCTAGGTCATTGGGCGAGTATAGTACGCATC the figure was 2.6.
With AGCACGAGGGCACGCTGAGTTGATAGCAGAGTAG the figure was 1.33; with GCAGACAGGTGAAACTCAGGTAACTCAGGGTGGC, 0.42.
With ACTAGTTGGTCAGCGGAGGTCACACACAATTCGG the figure was 4.09; with TCTATTAGTTGAAGGGCTACCGACGAGTCCGTTT, 0.0763; with CGTCCAAGGTGAAGGTCAGTGAAAGAGACTCGAA, 3.4.
Sequence CCGACTGGGGCAAAGGTTACCTTACTCAGTACGA gave a PBM binding z-score of 2.02.
Take TCATATAGGTAAAGGTGAAAGTGGAACGATATGA: the PBM binding z-score is 1.44.
With CCGACTGGGACAAGGTTACCATAACGCACAGCCA the figure was 0.97.
The same measure for TCTCGGAGGACCCGAAAGGTCAGAGCTCGACATC: 4.21; for CGTCAAGGTTCAAGGTAACGTAACAGAAAGCAGC: 1.73; for CCTACTGGGCCAAAGGTAATTGATTCCAATGCTC: 0.00337.
The same measure for TCTTGTAGATCGAGCAGGTTAAGAAAGCCTGAGT: -0.141; for CAAACTAGGTCACCGGAAGGTCAAGGTCCGCATG: 5.77.
The sequence TGAACGAGGTTATAAGATCAGGGAACGTTGCAAA came in with a PBM binding z-score of 0.253.
For the sequence ACTAGTTGGTCAGCTGAGGTCTCACACAATTCGG, the PBM binding z-score came out at 1.08.
With CAAACTAGGTAACGAAAGGTCAAAGTCGAATGAC the figure was 4.76.
With CCTATTAGTTGACCATAAGGGCAACCGAAGCTCG the figure was 2.05; with TCGAGTAGGTAAGTCGGGGCATTCAGCCAACATA, -0.0679.
The same measure for CGAACGAGGGCATGAATTGATAGCAAATGCCGAT: 0.244; for TCACCAAGGTGAGCTGAGGTCGTTGATCCAACTC: 1.5; for ACAGACAGGTGAGTGAAGGTAACTCAGCTGGACG: 0.005.
As to ACTAGCAGGCCGAGGGTCACTCAAGATTAGTCCG, the PBM binding z-score stood at 2.43.
With CCTATTAGTTGACCATAAGGACAACCGAAGCTCG the figure was 1.71.
The same measure for AGTCAAAGTTCACTAGGTACCGTAAGATTCAGCT: 3.6; for GCTTACGGGTCAAAGGTTATAGAATGAATAGAAT: 3.44.
ATCTCTAGGTAACAAGTTCTGTGAAAGAGAGGAC showed a PBM binding z-score of 0.522.
With ATCTTTAGGTAAAAGTTCAGTGAATCCCGAGGAT the figure was 2.61; with CAAACTAGGTCAAGAGGTCAAAATCCGCTTCCCG, 5.66.
With ACTAGCAGGCCAAGTTTGGGTCAGTCAAACAAAG the figure was 1.85.
The same measure for TCTCGGAGGACACGAAAGGTCAGATCTCGACATC: 4.71.

The record behind these values is the supplement of paper PMC6555819.
